These results are taken from PubChem BioAssay (EPA / NIEHS).

The source made the active and inactive calls. Rule for the calls: active = hit-call score of the fitted dose curve at least 0.9, where 1 is the maximum; inactive = score below 0.9.

Read-out in the experiment: Transforming growth factor beta 1 (TGFb1), TGFB1 (gene 7040)
Nature of the experiment: BSK_KF3CT_TGFb1: BioMAP Diversity Plus: KF3CT Assay for Transforming growth factor beta 1 (TGFb1) Biomarker Activity (AID 2283072). The conditions noted are these: primary human keratinocytes with fibroblasts; actives raise or lower the signal. The method, then: BSK_KF3CT is a cell-based, multiplexed-readout assay that uses keratinocytes and foreskin fibroblasts, a human skin primary cell co-culture, with measurements taken at 24 hours after chemical dosing in a 96-well plate.BSK_KF3CT_TGFb1 is an assay component measured in the BSK_KF3CT assay. It measures TGF-b1 antibody related to regulation of gene expression using ELISA technology.Data from the assay component BSK_KF3CT_TGFb1 was analyzed into 1 assay endpoint. This assay endpoint, BSK_KF3CT_TGFb1, was analyzed with bidirectional fitting relative to DMSO as the negative control and baseline of activity. Using a type of binding reporter, gain or loss-of-signal activity can be used to understand changes in the signaling as they relate to the gene TGFB1. Furthermore, this assay endpoint can be referred to as a primary readout, because this assay has produced multiple assay endpoints where this one serves a signaling function. To generalize the intended target to other relatable targets, this assay endpoint is annotated to the growth factor intended target family, where the subfamily is transforming growth factor beta.
The levels of cell surface (or secreted, indicated by the prefix "s") biomarker endpoints were measured by ELISA. Overt cytotoxicity to cells in confluent adherent cultures (all systems other than the BT system) was assessed by measuring total protein levels using sulforhodamine B (SRB) staining in parallel cultures at the time of biomarker measurements, indicated as SRB endpoints. For proliferation assays for adherent cell types, individual cell types are cultured at sub-confluence and relative cell numbers quantified by SRB staining at time points optimized for each system (48 h: 3C and CASM3C systems; 72 h: BT and HDF3CGF systems; 96 h: SAg system). SRB was performed by staining cells with 0.1% SRB after fixation with 10% TCA and reading wells at 560 nm.Viability and proliferation of PBMC (T cells) was quantified by Alamar Blue reduction for the SAg and BT systems. For PBMC viability (referred to as PBMC Cytotoxicity within the assay endpoint names), cells were plated (75,000/well in a 96-well plate) and then chemical samples added for 1 h before addition of activators, SEB and TSST-1 (20 ng/mL final concentration each). Cells were incubated for 90 h. Then, Alamar Blue (20 uL/well) (Invitrogen, Cat DAL1100) was added for 6 h, and the plates were read with a fluorescence microplate reader at 546/580 nm (excitation/emission). For PBMC proliferation, cells were plated and activated as above but incubated for only 16 h prior to addition of Alamar Blue. Plates were read after 6 h.
For `Cc1ncc(CO)c(CO)c1O`, the outcome was inactive. For the compound `c1ccc2ccccc2c1`, the outcome was inactive.

For orientation: AC50 means the concentration at which the activity in the assay is half-maximal. As to `Cc1cc(F)ccc1-c1cc(N2CC[C@@H](O)[C@H]2CO)ncc1N(C)C(=O)C(C)(C)c1cc(C(F)(F)F)cc(C(F)(F)F)c1`, the AC50 is 25.1 µM (active). As for `CC1=CC(=O)/C(=C(/C)O)C(=O)O1`, the outcome was inactive. The same measure, in the same setting: then `O=C1CCC(C2CCCCC2)CC1`, with “inactive”; and `Cc1ccc2oc(CN(Cc3ccccc3)C(=O)Nc3c(F)cc(F)cc3F)c(-c3ccc(Cl)cc3)c2c1`, with “inactive”. With `CCOC(=O)O[C@H](C)OC(=O)c1ccc2c(c1)cc(C(=O)NC1CCN(C(C)C)CC1)n2Cc1cc(-c2ccc(Cl)s2)on1`, the AC50 is 6.7 µM (active). Take `CC[C@@H]1C[C@H](N(Cc2cc(C(F)(F)F)cc(C(F)(F)F)c2)C(C)=O)c2cc(C(F)(F)F)ccc2N1C(=O)OC(C)C`: the result was inactive. Same read-out and setting: then `O=C(O)c1ccccc1-n1cc(C(=O)O)c(=O)c2cc(Nc3c(F)cc(F)cc3Cl)c(Cl)cc21`, with “inactive”; and `CCCCCCCC[Si](OCC)(OCC)OCC`, with “inactive”. As to `CCN(Cc1cccc(S(=O)(=O)O)c1)c1ccc(C(=C2C=CC(=[N+](CC)Cc3cccc(S(=O)(=O)O)c3)C=C2)c2ccccc2S(=O)(=O)[O-])cc1`, the outcome was inactive. Still for that read-out and setting: the same measure for `CCCCCc1ccc(N)cc1`: “inactive”. Take `OCCO`: the outcome was inactive. Same read-out and setting: the same measure for `CCCCCCCCCC(=O)O`: “inactive”. In the case of `Cc1cn([C@H]2C[C@H](N=[N+]=[N-])[C@@H](CO)O2)c(=O)[nH]c1=O`, the result was inactive.

Consider `OC12N=C(c3ccccc3)SC1Cc1cc(Cl)ccc12` (stereo not given), for which the outcome was inactive.

For the compound `CN1C(=O)CC[C@H]1c1cccnc1`, the result was inactive.

With `CN(C)C(=O)C1(N2CCCCC2)CCN(CC[C@@]2(c3ccc(Cl)c(Cl)c3)CN(C(=O)c3ccccc3)CCO2)CC1`, the AC50 is 29.8 µM (active).

On to `CCCOC(=O)c1cc(O)c(O)c(O)c1`, for which the AC50 was 1.53 µM (active). With `Cc1c2ccccc2c(C)c2c1ccc1ccccc12`, the result was inactive. Still for that read-out and setting: the same measure for `Cc1cccc2ccccc12`: “inactive”; for `CCCCCCCCCCCO`: “inactive”; for `COc1ccc2cc(S(=O)(=O)N[C@H](CC(=O)N[C@H](Cc3ccc(CN4[C@H](C)CCC[C@@H]4C)cc3)C(=O)N(C)C(C)C)c3ccc4c(c3)OCO4)ccc2c1`: “inactive”. Regarding `C[C@]12CC[C@@H]3c4ccc(O)cc4CC[C@H]3[C@@H]1CC[C@H]2O`, the outcome was inactive.

For `COc1cccc([C@H](O)C2CCN(CCc3ccc(F)cc3)CC2)c1OC`, the outcome was inactive. As for `CCCCCCCCOC(=O)c1cc(O)c(O)c(O)c1`, the AC50 was 8.45 µM (active).

Regarding `CC(C)(C)c1csc(-c2cc3cc(OCc4ccccc4CC(=O)O)ccc3o2)n1`, the concentration at half-maximal activity (AC50) is 10.8 µM (active). Take `CCCCOC(=O)CC(CC(=O)OCCCC)(OC(C)=O)C(=O)OCCCC`: the outcome was inactive. With `NC(=O)c1nc(-c2cccc(-c3cc(F)ccc3OCC(F)(F)C(F)(F)F)c2)n[nH]1`, the AC50 was 36.1 µM (active). `CC(C)(O)c1ccc(CNC(=O)c2cccnc2Oc2ccc3nonc3c2)cc1`: the result was inactive. As for `O=C(O)Cn1c(=O)n(Cc2ccc(Br)cc2F)c(=O)c2ccc(Cl)cc21`, the result was inactive.

For `Clc1ccccc1C(c1ccccc1)(c1ccccc1)n1ccnc1`, the AC50 was 6.57 µM (active). Turning to `O=C(O)c1ccccc1C(=O)OCc1ccccc1`, the outcome was inactive. With `CCCCOC(=O)c1ccc(O)cc1`, the result was inactive. As to `Oc1ccccc1`, the result was inactive. The same measure, in the same setting: then `c1ccc2n[nH]nc2c1`, with “inactive”; and `CO[C@H]1/C=C/O[C@@]2(C)Oc3c(C)c(O)c4c(O)c(c(/C=N/N5CCN(C)CC5)c(O)c4c3C2=O)NC(=O)/C(C)=C\C=C\[C@H](C)[C@H](O)[C@@H](C)[C@@H](O)[C@@H](C)[C@H](OC(C)=O)[C@@H]1C`, with “inactive”; and `O=C(OCCCCCCOC(=O)c1ccccc1)c1ccccc1`, with “inactive”. On to `CCCCCCCCN(C)CCCCCCCC`, for which the outcome was inactive. For the compound `O=C=NCCCCCCN=C=O`, the outcome was inactive.
